# Measured values taken from PubChem BioAssay.
# Active and inactive are the calls of the source.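 How the source made its calls, unless noted: active means fluorescence slope after compound addition differing from the mean of all screened samples at 99.7% confidence, in either direction; inactive means the rest.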
# Tests used:
# [1] = inhibitors of TNFa-induced NFkB p65 translocation, primary screen, imaging, HUVEC, MLSMR starter and 10KST1 sets (AID 438;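 active means inhibition above 20% together with a positive visual image hit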;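 further: compound added about 3h40 before a 20 min TNFalpha stimulation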;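 on inhibition: signal is the nuclear over cytoplasmic p65 intensity ratio per well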); details: HUVEC TNFa-induced p65 nuclear translocation; cell count: measured here: nuclei count (cytotoxicity indicator), at 2.08 µM; inhibition: at 2 µM, stronger effect = higher value, 0% TNFa-plus-vehicle, 100% no-TNFa wells
# [2] = reduction of polyQ htt aggregates in cells – imaging, exon1htt(103Q)mCFP cells, high-content imaging, primary screen (AID 483;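 active means visual image review flags a hit and inhibition of aggregation exceeds 20%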;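 further: compound exposure lasted 3 days before fixation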;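 on nuclei count: percent of the per-plate median nuclei count of sample wells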); details: exon1htt(103Q)mCFP cell line, aggregate imaging, at 2 µM; inhibition of aggregation: stronger effect = higher value; nuclei count: measured here: cell count, toxicity
# [3] = endothelial E-selectin expression blockers – imaging, HUVEC, immunofluorescence, MLSMR starter and 10KST1 sets, primary screen (AID 487;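 active means visually confirmed hit in the image check and inhibition above 20%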;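 on inhibition: signal is fraction of cell area covered by stained E-selectin grains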;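 on nuclei count: 100% = median nuclei count of all wells on the same plate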); details: HUVEC TNFalpha-induced E-selectin immunofluorescence imaging, at 2 µM; inhibition: stronger effect = higher value; nuclei count: measured here: cell number, toxicity
# [4] = target: Voltage-gated potassium channel subunit beta-2 (Rattus norvegicus) (UniProt P62483); assay: inhibitors of rat Kvbeta2 reductase activity – biochemical, NADPH fluorescence, primary screen (AID 622;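 active means fluorescence slope higher than the sample average by over 3 SD, cut at about -0.22 in these data, passing the limit was not always enough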;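 further: slope of raw intensity against log time taken from 70 to 1610 s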); details: recombinant KvBeta, 4-cyanobenzaldehyde reduction, at 10 µM, stronger effect = higher value
# Sequence of Voltage-gated potassium channel subunit beta-2 (Rattus norvegicus) (P62483 whole entry, looked up): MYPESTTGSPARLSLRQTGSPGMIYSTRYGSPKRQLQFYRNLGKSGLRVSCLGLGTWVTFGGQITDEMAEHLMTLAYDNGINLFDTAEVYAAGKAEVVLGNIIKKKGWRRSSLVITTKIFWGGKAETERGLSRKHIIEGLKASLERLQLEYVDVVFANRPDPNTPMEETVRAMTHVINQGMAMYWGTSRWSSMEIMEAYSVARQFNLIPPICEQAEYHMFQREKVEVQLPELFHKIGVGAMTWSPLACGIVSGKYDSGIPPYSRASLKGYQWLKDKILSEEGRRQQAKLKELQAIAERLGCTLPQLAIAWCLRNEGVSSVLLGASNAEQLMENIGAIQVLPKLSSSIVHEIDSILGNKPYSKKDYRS
# [5] = target: Voltage-gated potassium channel subunit beta-2 (Rattus norvegicus) (UniProt P62483); assay: enhancers of rat Kvbeta2 NADPH turnover – biochemical, NADPH fluorescence, primary screen (AID 623;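 active means NADPH fluorescence slope more negative than the mean of all samples by about 3 SD, 99.7% confidence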;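 further: fluorescence intensity change per second fitted from 20 to 320 s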); details: Recombinant KvBeta, NADPH fluorescence decrease slope, 10 min; at 10 µM; stronger effect = lower value
# [6] = target: Alpha-2C adrenergic receptor (Homo sapiens) (UniProt P18825); assay: compounds altering alpha2C-coupled GIRK flux – cell-based, HEK293 alpha2C/GIRK1/2, thallium flux, primary screen (AID 624); details: thallium flux BTC fluorescence, at 10 µM, actives lie on both sides;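 further: slope of fluorescence ratio to pre-addition baseline per second over 15 to 24 s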
# Sequence of Alpha-2C adrenergic receptor (Homo sapiens) (P18825 whole entry, looked up): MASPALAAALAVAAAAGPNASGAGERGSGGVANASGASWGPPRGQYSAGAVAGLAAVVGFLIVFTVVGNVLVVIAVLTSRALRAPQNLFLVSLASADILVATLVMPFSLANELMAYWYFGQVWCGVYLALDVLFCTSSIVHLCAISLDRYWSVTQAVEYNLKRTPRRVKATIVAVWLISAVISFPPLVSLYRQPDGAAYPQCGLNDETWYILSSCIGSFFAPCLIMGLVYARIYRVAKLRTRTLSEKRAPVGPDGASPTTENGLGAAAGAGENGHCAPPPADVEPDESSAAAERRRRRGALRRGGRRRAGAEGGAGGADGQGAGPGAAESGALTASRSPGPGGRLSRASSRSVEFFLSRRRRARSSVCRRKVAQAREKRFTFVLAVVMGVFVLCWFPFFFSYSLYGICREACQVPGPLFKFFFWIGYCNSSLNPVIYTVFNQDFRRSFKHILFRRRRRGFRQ
# [7] = blockers of RIG-like receptor reporter activation – cell-based, Sendai virus stimulus, luciferase, 10K MLSCN set, TLR/RLR signaling modifier project, primary screen (AID 602276;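 active means inhibition at or above 50% at 10 µM; inactive means inhibition below 50%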;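 further: firefly luciferase from ISG56 promoter only with Renilla not read in this screen; 0% = Sendai virus plus DMSO and 100% = medium plus DMSO without virus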); details: HEK293 RL24 IRF3 luciferase reporter, at 10 µM, stronger effect = higher value
# [8] = TLR3 IRF3 reporter activation blockers – cell-based, poly I:C stimulus, luciferase, 10K MLSCN set, primary screen (AID 602277;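 active means inhibition of the reporter signal at or above 50%; inactive means inhibition below 50%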); details: HEK293-TLR3 RL24 IRF3 luciferase reporter, at 10 µM, stronger effect = higher value
SMILES,cell count [1],inhibition [1],inhibition of aggregation [2],nuclei count [2],inhibition [3],nuclei count [3],fluorescence slope [4],NADPH fluorescence slope [5],slope [6],inhibition [7],inhibition [8]
CC(C)(C)NC(=O)NC(=O)COc1ccccc1C#N,432,-28.2% (inactive),-6.3% (inactive),108%,-27% (inactive),139%,-0.591 (inactive),8.6e-06 (inactive),0.0068 (inactive),2.8% (inactive),-67.2% (inactive)
CCOC(=O)c1c(C)[nH]c(C)c1C(=O)COc1ccc(NC(=O)c2ccco2)cc1,426,-10.7% (inactive),8.3% (inactive),102%,-423% (inactive),144%,-0.646 (inactive),1.7e-05 (inactive),0.00505 (inactive),14.6% (inactive),20.5% (inactive)
Cc1ccc(-n2c(-c3ccncc3)nnc2-c2cccs2)cc1,456,-3.2% (inactive),-22.5% (inactive),104%,-55.2% (inactive),119%,-0.384 (inactive),-4.2e-05 (inactive),0.0046 (inactive),11.8% (inactive),12.5% (inactive)
COc1ccc(NC(=O)C2CCCN(S(=O)(=O)c3cccc4cccnc34)C2)cc1OC (configuration not stated),551,-2.6% (inactive),-0.5% (inactive),104%,-24.3% (inactive),109%,-0.559 (inactive),8e-06 (inactive),0.007 (inactive),14.2% (inactive),24.7% (inactive)
COc1ccc(N2CCN(Cc3nc4c(c(=O)[nH]c(=O)n4C)n3CC(C)=O)CC2)cc1,682,0.5% (inactive),-29.1% (inactive),126%,-37.3% (inactive),119%,-0.578 (inactive),-2.9e-05 (inactive),0.00484 (inactive),4.33% (inactive),29.5% (inactive)
COc1ccc(C2CC(c3cccc(C)c3)n3ncnc3N2)cc1 (configuration not stated),595,5.1% (inactive),0% (inactive),97.8%,4% (inactive),111%,-0.569 (inactive),1.9e-05 (inactive),0.00625 (inactive),-16.2% (inactive),2.59% (inactive)
O=C(Cn1nc(-c2ccc3c(c2)OCCO3)ccc1=O)Nc1ccc(N2CCOCC2)cc1,270,11.8% (inactive),-53.9% (inactive),90.7%,-60.3% (inactive),111%,-0.429 (inactive),-5.2e-05 (inactive),0.00403 (inactive),2.21% (inactive),21% (inactive)
Cc1ccc(C(=O)CC2(O)C(=O)N(CN3CCOCC3)c3ccccc32)cc1 (configuration not stated),396,-8.1% (inactive),-5.7% (inactive),103%,-52.9% (inactive),99.1%,-0.367 (inactive),8.1e-06 (inactive),0.00346 (inactive),-4.62% (inactive),5.37% (inactive)
COC(=O)Nc1sc2c(c1C(N)=O)CCCCCC2,522,2% (inactive),18.9% (inactive),95.2%,-53.8% (inactive),92%,-0.509 (inactive),-5.2e-05 (inactive),0.00644 (inactive),5.06% (inactive),17.8% (inactive)
CCn1cc(C(=O)NCC2CCCO2)c(=O)c2cc(S(=O)(=O)N(C)C3CCCCC3)ccc21 (configuration not stated),528,3.7% (inactive),-8.9% (inactive),99.3%,-60.9% (inactive),97.9%,-0.629 (inactive),-3.4e-05 (inactive),0.00653 (inactive),16.7% (inactive),33.2% (inactive)
COC(=O)c1[nH]c2ccc(C)cc2c1NC(=O)CN1CCCc2ccccc21,408,3.1% (inactive),21.6% (inactive),83.4%,-29.9% (inactive),106%,-0.39 (inactive),-4.8e-05 (inactive),0.00333 (inactive),21.5% (inactive),12% (inactive)
CCOC(=O)Cn1nc(-c2ccc(C)cc2)ccc1=O,534,-21% (inactive),31% (inactive),121%,-42.9% (inactive),108%,-0.393 (inactive),-0.000149 (inactive),0.00747 (inactive),-9.24% (inactive),-5.48% (inactive)
